Experimental data from PubChem BioAssay AID434968 (Broad Institute, 2010).
Out of some 2,100 compounds screened, about 1,800 (86%) were called active. No rule for the calls is given here. The set was probably picked from earlier hits. These entries were drawn from the full list.

Assay: counter-screen: blocks GFP chromophore formation, dose response, counter-screen, biochemical, fluorescence, homogeneous (AID 434968)
Settings: cell-free GFP chromophore formation

SMILES | EC50
COc1ccc(C2C(C#N)=C(N)Oc3n[nH]c(C)c32)cc1CN1CCN(c2ccc(F)cc2)CC1 (configuration not stated) | 23 µM (active)
CCCc1[nH]nc2c1C(c1ccc(OC(=O)c3ccco3)cc1)C(C#N)=C(N)O2 (configuration not stated) | 25.1 µM (active)
CCOC(=O)C(CC)Sc1ncnc2c1nnn2-c1ccc(F)cc1 (configuration not stated) | > 38 µM (inactive)
COC(=O)CC1=NN(c2nc(C)cc(C)n2)C(=O)C1 | > 38 µM (inactive)
COc1ccccc1-n1nnnc1S(=O)(=O)Cc1ccc(Cl)cc1 | 27.2 µM (active)
CSc1nnc(NC(=O)c2nc(S(=O)(=O)Cc3ccc(C)cc3)ncc2Cl)s1 | 17 µM (active)
CCOc1c(Br)cc(/C=C2\C(=O)N(CCC#N)N=C2C)cc1OC | 3.7 µM (active)
CC1(N2CCOCC2)CC2(O)C(=[N+]1[O-])CCc1nonc12 (configuration not stated) | 24.9 µM (active)
Cc1ccc(NC(=O)c2cnc(SCC(=O)NCC3CCCO3)n(C)c2=O)cc1 (configuration not stated) | > 38 µM (inactive)
CCOC(=O)N1CCC(c2cc(=O)n(-c3ccccc3)[nH]2)CC1 | 7.17 µM (active)
Cc1ccc(N(Cc2cc(=O)[nH]c3ccccc23)C(=O)CCl)cc1 | 0.148 µM (active)
COc1ccc(-c2[nH]nc3c2C(c2ccncc2)C(C#N)=C(N)O3)cc1 (configuration not stated) | 21.3 µM (active)
O=S(=O)(O)Oc1c[nH]c2ccccc12 | 0.78 µM (active)
CN1CCc2nc(SC(C(=O)O)c3ccccc3)c(C#N)c(-c3cccs3)c2C1 (configuration not stated) | 31.1 µM (active)
Cc1[nH]n(C)c(=O)c1C(=O)c1c(-c2c(Cl)cccc2Cl)noc1C | 12.1 µM (active)
Cc1oc2c(c1C(=O)N1CCOCC1)C(=O)c1ccccc1C2=O | 3.63 µM (active)
Cc1nn(Cc2ccccc2)c2c1C(c1ccccc1)C(C#N)=C(N)O2 (configuration not stated) | 15.2 µM (active)
O=C(O)CSc1c2c(nc3cc(C(=O)Nc4cccc(C(F)(F)F)c4)ccc13)CCCC2 | 15.6 µM (active)
Cc1[nH][nH]c(=O)c1C(c1ccc2c(c1)OCO2)c1c(C)[nH][nH]c1=O | 0.426 µM (active)
COc1ccc(S(=O)(=O)/N=C2\C=C(NS(=O)(=O)c3ccccc3)C(=O)c3ccccc32)cc1 | 3.05 µM (active)
CCOc1ccc(C(c2c(C)[nH][nH]c2=O)c2c(C)[nH][nH]c2=O)cc1OCC | 0.386 µM (active)
Cc1ccccc1C(CC(=O)c1cccs1)C(C#N)C#N (configuration not stated) | 2.18 µM (active)
Cc1ccc(CNC(=O)CCN2C(=O)[C@@H]3Cc4ccccc4CN3C2=O)cc1 | > 38 µM (inactive)
Cc1ccc(Nc2cc(C)nc3c(C)ccc([N+](=O)[O-])c23)cc1 | 12 µM (active)
CC1=NNC(=O)C1Cc1c(Cl)cccc1Cl (configuration not stated) | 3.71 µM (active)
Cc1c(-c2nn(C)c(=O)c3ccccc23)oc2ccc(F)cc2c1=O | 6.81 µM (active)

SMILES | EC50
Cc1cc(C(=O)CCl)c(C)n1CC1COc2ccccc2O1 (configuration not stated) | 37.5 µM (active)
O=c1[nH]c2ccccc2n2c(-c3ccccc3)nnc12 | 26.2 µM (active)
CCCCCCCCCCOC(=O)Cn1c(COc2cccc(OC)c2)[n+](C)c2ccccc21 | 10.4 µM (active)
COc1ccc(C(=O)NC(=S)NNC(=O)CCc2ccccc2)cc1 | > 38 µM (inactive)
Cc1oc2cc([N+](=O)[O-])c(O)c([N+](=O)[O-])c2c1C(=O)c1ccc(Br)cc1 | 19.5 µM (active)
CN(c1ccccc1)c1ccc([N+](=O)[O-])c2nonc12 | 20.3 µM (active)
COc1ccc(/C=C2/C(=O)N(c3ccccc3)N=C2C)c(OC)c1 | 21.7 µM (active)
CCCc1[nH]nc2c1C(c1ccc(Br)s1)C(C#N)=C(N)O2 (configuration not stated) | 17.8 µM (active)
O=C(c1ccc(Cl)cc1)n1cnc2ccccc21 | 22.1 µM (active)
N#Cc1c(N)n(CCOC(=O)c2ccc(Cl)cc2)c2nc3ccccc3nc12 | 2.69 µM (active)
CC(C)OC(=O)CN1C(=O)C(=O)c2ccccc21 | 22.5 µM (active)
CCCCCCCCCCOC(=O)Cn1c(COc2ccc(C)cc2)[n+](C)c2ccccc21 | 16.1 µM (active)
CCOC(=O)c1c(C)[nH]c2c1-c1ccccc1C(=O)C2=O | 2.58 µM (active)
O=C1CC(c2ccccc2)=NN1c1ccc([N+](=O)[O-])cc1 | 15.8 µM (active)
O=S(=O)(Nc1ccc(O)c2ccccc12)c1ccc(OC(F)(F)F)cc1 | 0.19 µM (active)
C=CS(=O)c1sc(Cl)c(N2CCOCC2)c1[N+](=O)[O-] (configuration not stated) | 24.9 µM (active)
CCc1ccc(C2C(C#N)=C(N)Oc3n[nH]c(CC(=O)OC)c32)cc1 (configuration not stated) | 36.3 µM (active)
Cc1cc2[nH]ncc2cc1NC(=S)NC(=O)c1ccccc1 | > 38 µM (inactive)
O=C(CCCN1C(=O)/C(=C/c2ccccc2)SC1=S)Nc1ccc(O)cc1 | > 38 µM (inactive)
CC(CCn1cccn1)NC(=O)CCc1nnc(CCc2ccccc2)o1 (configuration not stated) | > 38 µM (inactive)
CCOCC(=O)NCc1ccc2c(c1)cc(C)n2C | > 12 µM (inactive)
O=C(Nc1ccccc1Cl)/C(Cl)=C(\Cl)S(=O)c1ccccc1 (configuration not stated) | 1.31 µM (active)
CCCCCCCCc1c(O)nc(-n2[nH]c(C)c(CCO)c2=O)[nH]c1=O | > 38 µM (inactive)
O=C1NC(c2ccc(-c3ccccc3[N+](=O)[O-])o2)C(C(=O)c2ccc(Cl)cc2)C(O)(C(F)(F)F)N1 (configuration not stated) | 25.2 µM (active)
O=C(Oc1ccc(Br)cc1C(=S)N1CCOCC1)c1cccc([N+](=O)[O-])c1 | > 38 µM (inactive)
O=C(CCl)N(Cc1cccc([N+](=O)[O-])c1)c1cccc(Cl)c1 | 3.06 µM (active)

SMILES | EC50
CCN(CC)c1ccc2oc(=O)c(C)nc2c1 | 13.6 µM (active)
O=[N+]([O-])c1c(NCCO)cc(Sc2nc3ccccc3s2)c2nonc12 | 0.766 µM (active)
NC(=O)CC[C@@H]1NC(=O)[C@H](CO)NC(=O)c2cc([N+](=O)[O-])cc(I)c2NCC[C@@H](C(N)=O)NC1=O | 22.5 µM (active)
COc1ccc(-c2csc(Nc3ccc(O)cc3)n2)cc1 | > 38 µM (inactive)
Cc1nc2ccccc2nc1N/N=C/c1ccc(O)cc1O | > 38 µM (inactive)
COc1cccc(/C=N/Nc2cc(C)nc(-c3ccccc3O)n2)c1O | > 38 µM (inactive)
CCCCOC(=O)CNc1nnc(SCC(=O)OCC)[nH]c1=O | 11.3 µM (active)
CCOC(=O)C1=C(c2ccc(OC)cc2)C(=O)c2ccccc2C1=O | 6.35 µM (active)
COc1ccc(C2NC(=S)NC3=C2CCc2ccccc23)cc1OC (configuration not stated) | 22.7 µM (active)
CC(=O)C12CC(C)=C(C)CC1CC1C3CCC4=CC(=O)CCC4(C)C3CCC12C (configuration not stated) | > 38 µM (inactive)
COc1ccc(-c2nnc(SC(=O)N3c4ccccc4Sc4ccccc43)o2)cc1 | 0.551 µM (active)
Cc1ccsc1/C=N/NC(=O)Cc1cc(=O)[nH][nH]1 | 6.88 µM (active)
NC1=NN(c2cccc(C(=O)O)c2)C(=O)C1 | 31.6 µM (active)
COc1ccc(C(CCN(Cc2ccc(OC)c(OC)c2)C(=O)CCl)c2ccccc2)cc1 (configuration not stated) | 0.326 µM (active)
O=C(Cc1cc(=O)[nH][nH]1)N/N=C/c1ccccc1[N+](=O)[O-] | 10.3 µM (active)
Oc1c(Cl)cc(Cl)c(Cl)c1Cc1c(O)c(Cl)cc(Cl)c1Cl | 7.06 µM (active)
O=C(Nc1ccccc1)c1nnsc1S(=O)(=O)c1ccc(Cl)cc1 | 11.7 µM (active)
Cc1cccc(CS(=O)(=O)c2ncc(Cl)c(C(=O)Nc3ccc(F)cc3)n2)c1 | 2.65 µM (active)
CC1=NN(Cc2ccccc2)C(=O)/C1=C/c1ccc(N(C)C)cc1 | 3.59 µM (active)
COC(=O)c1sc(-c2ccc(C(C)(C)C)cc2)cc1NC(=O)/C=C/C(=O)O | 4.26 µM (active)
O=C1/C(=C/c2ccc3c(c2)OCO3)CCC/C1=C\c1ccc2c(c1)OCO2 | > 38 µM (inactive)
Oc1ccc(N=Cc2sc3ccccc3c2Cl)cc1 | > 38 µM (inactive)
Cc1ccc(SCC2=NNC(=O)C2)cc1 | 6.33 µM (active)
Cc1cc(C)n2nc(CNS(=O)(=O)c3c(F)c(F)c(F)c(F)c3F)nc2n1 | 10 µM (active)
COc1ccc2c(c1)C(=C(C#N)C#N)C(=O)N2CCc1ccccc1 | > 38 µM (inactive)
